# Test results: PubChem BioAssay AID588664 (The Scripps Research Institute Molecular Screening Center, 2011)
# In all, about 360,000 compounds went through this assay and about 1,400 (0.39%) were called active. Only a selection was taken, and actives are over-represented in it overall. Values without a mark were called inactive. Cut-off read from the data, not from the text of the source: active = inhibition above about 5% (passing the limit was not always enough); inactive = the rest.
# Target: Tyrosine-protein kinase ABL1 (Homo sapiens) + Ras and Rab interactor 1 (Homo sapiens) (UniProt P00519+Q13671)
# Experiment: inhibitors of Rin1-Abl protein binding, primary screen, biochemical, TR-FRET (AID 588664)
# Conditions: at 7.35 µM, stronger effect = higher value
# Sequence of Tyrosine-protein kinase ABL1 (Homo sapiens) + Ras and Rab interactor 1 (Homo sapiens) (P00519 whole entry, looked up): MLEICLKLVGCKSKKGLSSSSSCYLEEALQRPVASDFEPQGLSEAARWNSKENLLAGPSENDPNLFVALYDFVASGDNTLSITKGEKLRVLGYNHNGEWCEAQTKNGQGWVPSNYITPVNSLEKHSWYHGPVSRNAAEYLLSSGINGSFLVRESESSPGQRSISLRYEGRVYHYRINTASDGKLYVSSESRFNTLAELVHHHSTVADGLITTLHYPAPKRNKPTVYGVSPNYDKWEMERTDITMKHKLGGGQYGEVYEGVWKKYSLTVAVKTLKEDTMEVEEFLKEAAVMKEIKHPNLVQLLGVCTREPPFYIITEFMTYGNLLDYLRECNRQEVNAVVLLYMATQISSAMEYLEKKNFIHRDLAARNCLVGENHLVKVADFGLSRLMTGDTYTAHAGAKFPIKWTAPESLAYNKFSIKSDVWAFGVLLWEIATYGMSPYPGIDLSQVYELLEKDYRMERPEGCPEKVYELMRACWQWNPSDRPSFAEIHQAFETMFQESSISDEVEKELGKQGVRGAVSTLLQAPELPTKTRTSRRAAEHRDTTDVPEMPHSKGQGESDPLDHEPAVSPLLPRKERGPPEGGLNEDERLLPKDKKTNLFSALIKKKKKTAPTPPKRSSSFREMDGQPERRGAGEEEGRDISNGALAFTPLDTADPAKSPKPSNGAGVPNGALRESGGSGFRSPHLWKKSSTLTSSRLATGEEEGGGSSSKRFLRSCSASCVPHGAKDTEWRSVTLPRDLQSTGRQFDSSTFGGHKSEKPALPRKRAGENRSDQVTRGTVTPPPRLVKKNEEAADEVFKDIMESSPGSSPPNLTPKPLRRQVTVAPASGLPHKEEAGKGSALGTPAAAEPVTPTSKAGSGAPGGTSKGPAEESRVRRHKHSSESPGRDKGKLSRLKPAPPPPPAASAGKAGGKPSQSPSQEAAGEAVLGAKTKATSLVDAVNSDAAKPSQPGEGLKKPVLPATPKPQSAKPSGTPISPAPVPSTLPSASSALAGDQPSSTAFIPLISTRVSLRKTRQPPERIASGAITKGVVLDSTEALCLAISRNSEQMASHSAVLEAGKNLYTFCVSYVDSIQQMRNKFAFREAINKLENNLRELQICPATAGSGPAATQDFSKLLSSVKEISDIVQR
# Sequence of Tyrosine-protein kinase ABL1 (Homo sapiens) + Ras and Rab interactor 1 (Homo sapiens) (Q13671 whole entry, looked up): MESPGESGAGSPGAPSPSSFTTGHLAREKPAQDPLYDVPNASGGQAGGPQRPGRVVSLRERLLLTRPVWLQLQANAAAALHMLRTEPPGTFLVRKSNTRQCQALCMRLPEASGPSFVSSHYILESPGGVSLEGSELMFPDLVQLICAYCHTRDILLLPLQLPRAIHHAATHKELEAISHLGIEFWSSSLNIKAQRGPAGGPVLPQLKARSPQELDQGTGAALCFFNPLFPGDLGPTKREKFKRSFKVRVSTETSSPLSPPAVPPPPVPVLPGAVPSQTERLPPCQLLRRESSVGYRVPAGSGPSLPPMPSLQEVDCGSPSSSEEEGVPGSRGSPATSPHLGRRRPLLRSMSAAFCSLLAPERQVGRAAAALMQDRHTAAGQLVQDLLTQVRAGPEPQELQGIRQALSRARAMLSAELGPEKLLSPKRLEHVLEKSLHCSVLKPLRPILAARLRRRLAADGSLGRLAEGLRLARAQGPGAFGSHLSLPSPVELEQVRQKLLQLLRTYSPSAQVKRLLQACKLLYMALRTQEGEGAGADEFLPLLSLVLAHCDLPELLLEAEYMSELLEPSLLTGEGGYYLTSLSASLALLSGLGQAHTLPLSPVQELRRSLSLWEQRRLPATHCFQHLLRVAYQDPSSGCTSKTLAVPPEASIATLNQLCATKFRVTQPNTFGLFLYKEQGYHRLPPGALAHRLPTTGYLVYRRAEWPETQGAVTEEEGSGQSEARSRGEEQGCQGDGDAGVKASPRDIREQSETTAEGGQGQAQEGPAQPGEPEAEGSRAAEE
row,SMILES,inhibition
1,OCC(CO)(CO)NCc1ccc(-c2ccccc2)cc1,-1.05%
2,COc1ccccc1C(=O)COC(=O)CSCC(=O)Nc1cc(C)on1,-2.09%
3,CC1(C)C=Cc2c(ccc3c2OC[C@@H](c2ccc(O)cc2O)C3)O1,-2.38%
4,CN(C)c1ccc(CNC(=O)CN2C(=O)COc3ccc(S(=O)(=O)N4CCCC4)cc32)cc1,2.18%
5,NS(=O)(=O)c1ccc(CCNC(=O)Nc2ccc(Cl)cc2)cc1,7.48% (active)
6,CC1(C(=O)Nc2cccc3c2CCCC3)CCN1C(=O)C1(c2ccccc2)CC1 (stereo unspecified),1.83%
7,C=CCn1c2ccccc2c2nnc(SC(CC)C(=O)Nc3nc(C)c(C(=O)OCC)s3)nc21 (stereo unspecified),2.82%
8,COc1ccccc1C(CNC(=O)c1ccc(C)c(S(=O)(=O)N2CCCCC2)c1)N(C)C (stereo unspecified),1.36%
9,Cc1cc(=O)oc2cc(OCC(=O)N3CCN(c4ccc(F)cc4)CC3)c(Cl)cc12,-4.94%
10,CN1CCN(C(CNS(=O)(=O)c2cccs2)c2cccnc2)CC1 (stereo unspecified),1.76%
11,Cc1sc2ncn(CC(=O)NCCN(C)C)c(=O)c2c1S(=O)(=O)N1CCC(C)CC1,-2.5%
12,O=C(Nc1ccc2c(c1)[C@@H]1C[C@@H](CC(=O)N3CCCCC3)O[C@@H](CO)[C@@H]1O2)NC1CCCCC1,2.19%
13,COc1cc(CNc2ncnc3c2ncn3[C@H]2CN(Cc3cccs3)C[C@@H](CO)O2)cc(OC)c1OC,3.5%
14,Cc1ccc(S(=O)(=O)C2(S(=O)(=O)c3ccc(C)cc3)CCCC2)cc1,1.29%
15,Cc1nc(CN2CCN(C(=O)CCc3nnc(Cc4c[nH]c5ccccc45)o3)CC2)cs1,-2.84%
16,CC(C)CNC(=O)CC(c1ccccc1)c1c(O)ccc2ccccc12 (stereo unspecified),-0.65%
17,CCOCCCNC(=O)C(NC(=O)Cc1c[nH]c2ccccc12)c1ccc(OC)cc1 (stereo unspecified),-1.97%
18,CCOc1ccc(N(CC)S(=O)(=O)c2cccc3nsnc23)cc1,-2.8%
19,Cc1ccc(C)c(NS(=O)(=O)c2ccc(OCC(=O)NCc3cccnc3)cc2)c1,2.47%

row,SMILES,inhibition
1,Cc1nn(Cc2ccccc2)c(C)c1C(=O)N1CCN(CC(=O)Nc2ccccc2Cl)CC1,2.44%
2,Cc1cccc(N(C)C(=O)CN2C(=O)COc3ccc(S(=O)(=O)N4CCCCCC4)cc32)c1,9.47% (active)
3,Cc1ccc(C(=O)CSc2nc3ccccc3c(=O)n2N)o1,-0.26%
4,Fc1ccc(-c2ccc(CNCc3ccccn3)o2)cc1Cl,-2.17%
5,CCOC(=O)N1CCN(C(=O)C2CCN(Cc3ccc(OC)cc3OC)CC2)CC1,0.29%
6,O=c1c2c(nc3n1CCCCC3)sc1c(O)cccc12,12.3% (active)
7,COc1ccc(C(CNC(=O)c2cc3c(s2)CCCC3)N2CCOCC2)cc1 (stereo unspecified),-1.94%
8,COc1ccc(Cl)cc1-n1c(=S)sc2c(=O)n(-c3ccc(F)cc3)c(SCC(=O)O)nc21,3.75%
9,NC(=O)C1CCN(C(=O)c2cn(-c3ccccc3)nc2-c2cccnc2)CC1,2.02%
10,COCCNc1nc(-n2nc(C)cc2C)nc2sc3c(c12)CCCC3,-2.91%
11,Cc1ccccc1CN1C[C@@H]2C[C@@H](c3ccc4nsnc4c3)N3CCC[C@@]23C1=O,8.18% (active)
12,O=C(NC(=S)Nc1ccc(Br)cc1F)C1CCCCC1,6.29%
13,COc1ccc(NC(=O)C2CCC(CNS(=O)(=O)c3csc(C(N)=O)c3)CC2)cc1OC (stereo unspecified),-0.76%
14,Cc1ccc(C2CC(c3cccc(Br)c3)n3nc(N)nc3N2)cc1 (stereo unspecified),1.76%
15,OC[C@@H]1CN(Cc2ccc(Cl)cc2)C[C@H](n2cnc3c(NCc4ccncc4)ncnc32)O1,7.27% (active)
16,CN(CC(=O)Nc1ccc(S(=O)(=O)N2CCCC2)cc1)Cc1ccc(Cl)c(Cl)c1,-4.78%
17,COC(=O)c1ccccc1NC(=O)CSc1ccccn1,-0.76%
18,Cc1ccc(S(=O)(=O)NCCC(=O)NNC(=O)C2COc3ccccc3O2)cc1 (stereo unspecified),-0.47%
19,O=C(COC(=O)c1ccccc1F)Nc1cc(S(=O)(=O)N2CCOCC2)ccc1N1CCCC1,0.95%

row,SMILES,inhibition
1,CC(C)CNS(=O)(=O)c1ccc(OCC(=O)Nc2ccc3c(c2)OCO3)c(Cl)c1,-2.64%
2,Cc1cccc(CN2CCN(C3CN(Cc4ccccc4)S(=O)(=O)C3)CC2)c1 (stereo unspecified),5.69%
3,C/C=C/C(=O)Nc1nnc(C(C)C)s1,-0.75%
4,CCOC(=O)N1CCN(C(=O)C2CCCN(c3ncnc4c3sc3cccc(F)c34)C2)CC1 (stereo unspecified),6.58% (active)
5,CN(C)S(=O)(=O)c1ccc(N2CCCC2)c(C(=O)Nc2cccc(F)c2)c1,7.03%
6,COc1cc(C(=S)N2CCOCC2)ccc1O,11% (active)
7,CCOC1CCCCC1NS(=O)(=O)c1ccc(Cl)cc1 (stereo unspecified),-1.9%
8,CC1=C[C@H]2Cc3cc(C)cc(C)c3S(=O)(=O)[C@@H]2C=C1,3.36%
9,O=c1ccc2c(-c3ccccc3S(=O)(=O)O)c3ccc(O)c(O)c3oc-2c1O,52.3% (active)
10,CCc1cc2c(N3CCN(c4nnc(CC)s4)CC3)ncnc2s1,7.4% (active)
11,COc1ccc(CNC(=O)C2CCCC2)cc1,-1.61%
12,COc1ccc(NC(=O)CSCc2ccc([N+](=O)[O-])cc2)cc1OC,0.28%
13,CC(OC(=O)/C=C/c1ccccc1)C(=O)Nc1ccc(C(N)=O)cc1 (stereo unspecified),1.19%
14,N#C/C(=C\N1CCOCC1)S(=O)(=O)c1ccc(Cl)cc1,0.04%
15,O=C(CNCc1ccco1)Nc1cc(S(=O)(=O)N2CCOCC2)ccc1N1CCCC1,5.51% (active)
16,CCOC(=O)c1cn[nH]c1NC(=S)Nc1ccccc1,-0.64%
17,Cc1ccccc1CN1C[C@@H]2C[C@@H](c3cn(C)nc3-c3ccccc3)N3CCC[C@@]23C1=O,-1.71%
18,O=C(c1ccc(OC2CCN(C/C=C/c3ccc(F)cc3)CC2)cc1)N1CCCCC1,4.14%
